From the supplement of paper PMC3334620
In all, about 33,000 sequences were measured (“E-score (-0.5 to 0.5)”: median about -0.054, highest 2% from about 0.39 on). This excerpt belongs to a sample that is enriched for the highest values.

These sequences were tested against Ylr278c (UniProt Q05854) (assay: PBM E-score (8-mer binding enrichment) (E-score (-0.5 to 0.5)); higher = stronger / more preferred TF binding). Conditions: protein concentration: 200 nM; construct: GST-DNA-binding domain.
Outline: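 Using PURExpress in vitro transcription/translation, GST-tagged yeast transcription factors were made in full-length or DNA-binding-domain form. These were applied at about 100-200 nM to double-stranded universal all-10-mer Agilent arrays, and bound protein was detected with fluorescent anti-GST. Scans were normalised with masliner before the Universal PBM Analysis Suite assigned E-scores to ungapped eight-base words pooled with their reverse complements.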

UniProt Q05854, sequence (Q05854 whole entry, the tested form may be a part): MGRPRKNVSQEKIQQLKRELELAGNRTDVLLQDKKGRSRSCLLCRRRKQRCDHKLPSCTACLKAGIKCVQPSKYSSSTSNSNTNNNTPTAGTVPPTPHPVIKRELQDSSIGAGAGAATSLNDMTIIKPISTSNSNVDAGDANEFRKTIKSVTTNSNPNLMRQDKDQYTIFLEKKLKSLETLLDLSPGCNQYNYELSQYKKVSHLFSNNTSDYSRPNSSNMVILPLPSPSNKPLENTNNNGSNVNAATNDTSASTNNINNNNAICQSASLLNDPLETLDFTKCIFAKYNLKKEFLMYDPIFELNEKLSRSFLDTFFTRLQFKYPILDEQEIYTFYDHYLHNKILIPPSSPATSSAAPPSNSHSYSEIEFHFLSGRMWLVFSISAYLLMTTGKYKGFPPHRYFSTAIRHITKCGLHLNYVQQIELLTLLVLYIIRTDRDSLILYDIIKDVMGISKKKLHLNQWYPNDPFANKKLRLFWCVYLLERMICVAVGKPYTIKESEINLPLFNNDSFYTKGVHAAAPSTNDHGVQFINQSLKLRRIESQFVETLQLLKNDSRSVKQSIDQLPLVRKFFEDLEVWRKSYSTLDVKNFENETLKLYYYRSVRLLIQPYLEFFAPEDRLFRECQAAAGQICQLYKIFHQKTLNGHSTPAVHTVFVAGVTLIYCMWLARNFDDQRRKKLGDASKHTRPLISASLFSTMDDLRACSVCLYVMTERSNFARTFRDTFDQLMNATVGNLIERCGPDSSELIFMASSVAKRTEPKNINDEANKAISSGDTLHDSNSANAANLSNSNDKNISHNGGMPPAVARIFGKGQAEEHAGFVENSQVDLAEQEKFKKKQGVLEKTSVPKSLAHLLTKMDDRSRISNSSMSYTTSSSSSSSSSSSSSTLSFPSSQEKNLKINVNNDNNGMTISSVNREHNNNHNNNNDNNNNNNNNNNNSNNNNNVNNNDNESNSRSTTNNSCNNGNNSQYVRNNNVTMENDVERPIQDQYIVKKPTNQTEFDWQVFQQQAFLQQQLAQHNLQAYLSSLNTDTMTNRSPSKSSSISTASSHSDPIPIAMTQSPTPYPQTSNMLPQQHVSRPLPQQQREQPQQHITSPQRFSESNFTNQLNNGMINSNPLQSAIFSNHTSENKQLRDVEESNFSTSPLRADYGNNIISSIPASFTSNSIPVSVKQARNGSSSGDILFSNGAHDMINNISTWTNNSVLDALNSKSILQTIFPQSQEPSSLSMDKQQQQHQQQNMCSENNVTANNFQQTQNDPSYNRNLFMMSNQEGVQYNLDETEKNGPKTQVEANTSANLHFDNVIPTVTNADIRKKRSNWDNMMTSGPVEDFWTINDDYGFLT

Sequence | PBM E-score
CCGTTGAG | 0.0643
CTCAAGTC | -0.225
ACTACTAG | -0.0129
CCCCGAGG | 0.245
CACTTCAC | -0.0647
AACGGAGC | 0.309
GCAACACC | 0.113
CCATCAGC | -0.0147
ACACTCCC | 0.00682
CAGTGTTC | -0.0124
CCTCGACG | -0.00055
CGCTCCGA | 0.432
CTGATTTC | -0.0243
AGTCCGAC | 0.431
ACCTCAAT | -0.178
GACCGGTC | 0.397
CACCGGAC | 0.439
GGCGCGGA | 0.352
ACCCCGGC | 0.355
GTACAACA | 0.014
CCCCGCAG | 0.302
CCGCTCCG | 0.444
CAGGCTAA | -0.247
ACCTACAA | -0.178
TAAGTATA | -0.0135

Sequence | PBM E-score
CGGAGCTC | 0.441
CTGGAGTC | -0.0908
GATTCCGC | 0.355
GCGAGTCA | -0.0556
CGGGTGAG | 0.167
CCGGAGAA | 0.489
ATCCCCTG | -0.16
CAAACTCA | -0.0703
GTTCTAGA | 0.0109
ATCTAGTC | 0.0095
CACCGGCC | 0.273
TGCGGACA | 0.356
AGGGCGGA | 0.385
CTAGCATC | -0.167
CGAGTCAG | -0.151
AACCCGAT | 0.29
GGGAGCTA | -0.0279
ATTCCGTC | 0.362
GTCCCGCA | 0.163
GTAAAGAA | -0.0759
CTGCGAAA | -0.0633
GCCCGGTA | 0.26
CGGCCGGC | 0.409
TCAGCACA | -0.175
TAGATAAA | -0.0204

Sequence | PBM E-score
CACCGAAG | 0.167
ATCCTCCC | 0.0358
ACGGAATA | 0.357
CCACGGAC | 0.272
AATAAGAC | -0.228
CATCCGAG | 0.193
CACCCCGA | 0.29
GACGGATA | 0.249
ACGTAGAC | -0.244
AGCCGGCG | 0.372
AGGGGTTC | 0.0104
CAATGGTG | -0.248
CCATCGGG | 0.259
CCACCGAA | -0.0526
ATTTTAAA | 0.0686
GGTCCGAC | 0.39
GAATCGCA | -0.0817
AAACGCCA | 0.0115
AATCCCGT | 0.346
CGGAAATA | 0.451
TCCGGGCA | 0.406
GCCGGCAC | 0.304
GTTCCGTA | 0.264
CCCTTTCG | 0.116
CCTCTCAA | 0.0673

Sequence | PBM E-score
GCGGAAAA | 0.379
CAAAGGTC | -0.224
CTCCGATC | 0.46
CTCGGAGA | 0.449
CGCCGGCG | 0.463
CTCCGTTC | 0.394
CCGGGAGG | 0.261
ATGGATCG | 0.166
TAATCGAA | -0.0147
ACACCGCC | 0.199
CATGGCAC | 0.133
ACAACTCC | 0.295
ATTCGGGC | 0.18
CGGAGCAA | 0.456
CTCCGCGC | 0.429
GACCGGAC | 0.383
CCAGGTCA | -0.253
GGGATATA | 0.151
GCCCCGGA | 0.439
CTCCGTCA | 0.421
AGAGTTGG | -0.115
ACCCCGGA | 0.445
ATCACGGA | 0.365
GCAACTCC | 0.327
AAGTTCAT | 0.154

Sequence | PBM E-score
AATATCCG | 0.423
CCGGAGCA | 0.473
ACATCAGC | -0.0321
ACGGCCGA | 0.246
CCGAGACG | 0.134
GCCCGGCC | 0.32
CACCGGAA | 0.427
CCCCGGCA | 0.318
CGGAGCCG | 0.427
GCGTCGGA | 0.438
AGTTCCTG | -0.0874
CCGTCTCA | 0.0735
AACCGGAA | 0.391
ACTCTCCA | -0.0794
GCCGGCAA | 0.391
GGGTCCGA | 0.366
CTCTCGGC | 0.181
TAGGGACA | -0.0143
ATTCGGCG | 0.286
TATTCCAA | -0.177
ACCCCGGT | 0.385
CTGTCGGA | 0.404
ACGGGGGA | 0.0207
ACCTAGCT | -0.1
CGGCCTTC | 0.394

Sequence | PBM E-score
ACTCCGGC | 0.476
ACTCCTCA | -0.21
CACGGATC | 0.242
ATATCCGA | 0.387
ACTCCGTG | 0.449
TAGAGGAA | -0.211
AACATAGC | -0.0617
ACCCGGTA | 0.161
TACGGACA | 0.257
CTCTACTA | -0.245
ATCGGACG | 0.357
AGGAGACC | -0.145
GGGGAGAA | 0.0935
TCGGACCA | 0.379
AACACAAT | -0.152
CTAGCAGA | -0.195
CACTCGGA | 0.329
CCCGGGAC | 0.394
TGCTCTAA | -0.211
GCTCCGAA | 0.464
AGCTCCAC | -0.0221
ACATCCGC | 0.352
ACCCACAA | 0.00936
GTCCGGAC | 0.455
AGGCTGCA | -0.242

Sequence | PBM E-score
CATCCGAA | 0.303
GCTGCACC | 0.00051
TCCCCGGA | 0.435
ACTCCGTA | 0.443
TCTCGGCA | 0.266
AGAGGCTA | -0.164
ACCAGGAT | -0.0342
CCTGATAC | -0.0837
CGACTATA | -0.0135
GGGAGTAA | 0.0663
GCCCGGCA | 0.255
CAGACTGG | -0.271
GCCGGACC | 0.376
ATCGGATC | 0.33
AGAACTCC | 0.276
AACTTCCG | 0.433
CAACTAAA | -0.0258
CGCTCTAG | -0.113
GACTCCGC | 0.426
GACGGCAC | 0.0236
CGTTTTGA | -0.142
TCAATTCA | -0.0799
TAGCCATA | -0.329
CCCGAAGA | 0.156
CGGAGATC | 0.479

Sequence | PBM E-score
GCTACAAA | -0.0551
GGCGACGA | -0.172
CATAGGAC | -0.146
CAGGAACA | -0.157
CGACGGAC | 0.337
AACTTGTC | 0.0361
CTCTCCGC | 0.325
CCGGACAA | 0.444
AGCCCGGG | 0.328
AGCCGCCG | 0.313
ATGCTGGC | -0.147
ACCGGACG | 0.369
ATGCTGTA | -0.185
CTGCGGAA | 0.214
CTCTCGGA | 0.405
ATTCCGGC | 0.463
GTCTCCGA | 0.417
CTACACGC | -0.235
CAAGTCCA | -0.118
CGCGGAAC | 0.368
AAATCGGT | 0.148
GCGGACCC | 0.354
CCGGTAAG | 0.337
CCTCGGCG | 0.359
GGCTTGCA | -0.118

Sequence | PBM E-score
TGTCCTAA | -0.233
ATAAGTTG | -0.0479
GCCAAACC | 0.119
ATCCTCCA | -0.301
AGCCGGAG | 0.455
GGCGCATA | 0.0769
GCATCGGC | 0.308
ATCCGTAG | 0.134
CGGAAAAG | 0.373
GGTCGGAA | 0.338
CTCCGATA | 0.462
CGAGCGGA | 0.381
GCACCACC | 0.0569
CCGGACGC | 0.364
ATCCATCA | -0.135
ACCGGACT | 0.443
CATCCATA | -0.123
ACGCGGAC | 0.342
CGGACCAC | 0.293
TACCGGAA | 0.397
CCACTTCC | 0.0941
ACAGACCA | -0.0751
AGCGGAAC | 0.333
AGCTACCC | -0.243
CTCCGCCC | 0.457

Sequence | PBM E-score
ACCGGATA | 0.265
AGACTCCC | -0.167
ACCCCGAG | 0.319
ACTCCTGA | 0.0258
GGAACGGA | 0.398
AACCCGGA | 0.435
AATCCTAT | 0.181
CATCTCCC | 0.216
ACGCGAGA | -0.171
CTCGTTCC | 0.165
CTCAGGAC | -0.159
GTAGGGCA | -0.038
ATGCAAGA | -0.214
CGCCCGGA | 0.435
ATATCGGC | 0.319
AGTCCGGA | 0.476
CGGGCGTA | 0.178
ATGAGCCG | -0.00632
ACCGCTAG | -0.19
CTAACAAC | -0.0734
CGTGAACG | -0.0842
AATTCCAA | -0.00843
AATCTCCG | 0.484
AATTCGGG | 0.215
TACGCCGA | 0.293

Sequence | PBM E-score
ATCTAGTG | -0.173
CAGTCCGC | 0.202
GCTTCGGA | 0.367
GCCCGATA | 0.0679
ATTCCCAA | -0.06
GTTCGGGA | 0.277
AAACCTCC | 0.147
ACTCATGG | -0.191
CACTCCAA | 0.031
AAGGGCTA | -0.124
ACAGGAGC | -0.0789
ATCCCCCG | 0.3
ATCGCCGG | 0.421
CCGGAGGC | 0.433
TCTCGAAA | -0.21
ATGCGATA | -0.0857
ACTACTCG | 0.0653
AATACCGC | 0.268
ATTCATAC | 0.0829
AATCCCGG | 0.439
ATCCCCGG | 0.425
ACGAGGAA | -0.0559
GAATCGGC | 0.33
ATCAGGAG | -0.02
CGGAGGCA | 0.34

Sequence | PBM E-score
CAATCGGA | 0.425
GCGCGCTA | 0.0544
AGCTCCAA | -0.207
ATGCCGAG | 0.213
ACGCGGAG | 0.421
ACCTCTCA | 0.0413
AACGCCGC | 0.339
CACGGAAG | 0.228
AACGCGGA | 0.397
AGCTCCGA | 0.47
ACGGACAG | 0.043
AATTAACA | -0.128
AGAGGTGC | 0.0557
CTCTCCAA | 0.0897
AGTCCCGG | 0.362
GACCATGA | 0.0081
TCGGAAAA | 0.426
GCTCGGAC | 0.382
GGGATCCC | 0.325
AAGTTCCT | -0.0671
CCTCCGCC | 0.413
ACTTTTCC | 0.278
TCTAAAGA | -0.115
AGCTCCGC | 0.436
ATTTATCC | 0.163

Sequence | PBM E-score
CCCCCGGG | 0.296
TAGTAGCA | -0.0836
ACGAACCA | -0.125
ACCGGCGT | 0.3
ATAACTGG | -0.0346
ATCTCCCC | -0.00596
AAATCCGC | 0.401
CAGGAGGA | -0.219
AAGCTTGA | -0.0383
AAGTCCGG | 0.481
CCCGGAGC | 0.452
ACTCCGAA | 0.484
GCATGGCA | 0.0442
CCTAGAAC | -0.0753
CAGTCATG | -0.129
AAAGTCCT | 0.226
ATCTAACG | 0.0888
GCCCCGAC | 0.278
CTCCGTTA | 0.347
CTCGGAAG | 0.303
ATTTCTGC | 0.184
GTCCGGTA | 0.366
ACCCGCCG | 0.307
GATCGGAC | 0.434
AACCCATC | -0.0461

Sequence | PBM E-score
AGGAGATC | 0.0493
ACCGGATG | 0.279
GAGCGCTC | 0.0431
AAATTCCC | 0.254
CCGGATAC | 0.384
CGCTAGGC | -0.0311
AGGGATTC | -0.0988
GGCGGAAC | 0.349
TCTGCACA | 0.0219
CCGAGAAG | 0.226
GAGCGGCA | 0.207
CTGGAATC | -0.0172
ACTAGCCT | -0.0654
CACTCCGA | 0.454
GCGCCGGA | 0.432
CCACTGAA | 0.0461
GATCGGGC | 0.184
AAACAACA | -0.119
CGGGATTA | 0.406
AATTCGGC | 0.157
TCCGAAGA | 0.433
